# “And” between values parts separate entries of the source, which are not always exact repeats. Identical values can stand only once. Results filed as inconclusive are left out. Where a call stands in place of a potency, no number is given. More than one record can exist for a structure, and the calls need not agree. The source made the active and inactive calls. Unless noted, calls follow the shape of the dose curve; as a rule, active = well fitted curve in the direction sought with a large enough effect in the repeat runs; inconclusive = weak or mixed curves; inactive = no such curve, though single readings can be large; an effect the other way counts as inactive or inconclusive.
# How the values were obtained:
# [1] = qHTS assay to identify aromatase inhibitors - cell viability counter screen (AID 743084);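 also: cells stimulated with testosterone during compound exposure; nearly all actives have a fitted effect of over 55% in size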; also: potency is read from the fitted curve at half-maximal effect
# [2] = biological target: Aryl hydrocarbon receptor (Homo sapiens) (UniProt P35869); assay: qHTS assay to identify small molecule that activate the aryl hydrocarbon receptor (AhR) signaling pathway (AID 743085); also: nearly all actives have a fitted effect of over 15% in size; also: potency is read from the fitted curve at half-maximal effect;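 as to activation: HG2L7.5c1 human HepG2 liver cells with stably integrated DRE-driven firefly reporter; series mostly up to about 70 µM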
# Procedure, shortened: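 AhR agonist activity is inferred from enhanced light output of a DRE-controlled firefly luciferase reporter in HepG2 cells, measured with ONE-Glo following 24 h treatment at 37C.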
# [3] = qHTS assay to identify small molecule that activate the aryl hydrocarbon receptor (AhR) signaling pathway - cell viability counter screen (AID 743086); also: nearly all actives have a fitted effect of over 45% in size; also: potency is read from the fitted curve at half-maximal effect
# Procedure, shortened: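 Cytotoxicity counter screen: CellTiter-Fluor signal (30 min, 37 C) in 4000 HepG2 cells/well carrying the DRE-luciferase reporter, following 24 h compound exposure at 37 C.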
# [4] = biological target: Peroxisome proliferator-activated receptor gamma (Homo sapiens) (UniProt P37231); assay: qHTS assay to identify small molecule agonists of the peroxisome proliferator-activated receptor gamma (PPARg) signaling pathway (AID 743094; active = well fitted activation curve with a large enough effect in the signal ratio in the repeat runs, not every such curve was filed as active; the % refers to the signal ratio; also: potency is read from the fitted curve at half-maximal effect)
# Procedure, shortened: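 Cells from the PPARg UAS-bla HEK293H line are plated and incubated 5 h at 37C. Compounds in DMSO are pinned in and left 17 h at 37C. LiveBLAzer B/G substrate is then added for 1 h at room temperature before fluorescence is measured.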
# [5] = biological target: Peroxisome proliferator-activated receptor gamma (Homo sapiens) (UniProt P37231); assay: qHTS assay to identify small molecule antagonists of the peroxisome proliferator-activated receptor gamma (PPARg) signaling pathway (AID 743191; calls by dose curve; also: series mostly up to about 63 µM; nearly all actives have a fitted effect of over 30% in size)
# Procedure, shortened: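 Beta-lactamase reporter under UAS control in HEK293H PPARg-bla cells; compound treatment 17 h at 37C. Read-out: fluorescence intensity after 1 h room-temperature incubation with LiveBLAzer B/G FRET substrate.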
# [6] = qHTS assay to identify small molecule antagonists of the peroxisome proliferator-activated receptor gamma (PPARg) signaling pathway - cell viability counter screen (AID 743194); details: Potency: co-treated with 50 nM rosiglitazone unless noted; also: nearly all actives have a fitted effect of over 55% in size; also: potency is read from the fitted curve at half-maximal effect
# Procedure, shortened: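 Viability was measured as CellTiter-Glo luminescence in GeneBLAzer PPARg UAS-bla HEK293H cells. These cells had been exposed 17 h at 37 C to compounds together with rosiglitazone at 50 nM final, with the beta-lactamase readout taken in the same wells.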
# [7] = qHTS assay for small molecule agonists of the antioxidant response element (ARE) signaling pathway (AID 743202; active = well fitted activation curve with a large enough effect in the signal ratio in the repeat runs, not every such curve was filed as active; the % refers to the signal ratio; also: potency is read from the fitted curve at half-maximal effect)
# Procedure, shortened: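 Beta-lactamase reporter activity, read as fluorescence intensity, reflects ARE/Nrf2 pathway induction in HepG2 cells after 16 h compound exposure at 37 C; substrate loading was 2 h at room temperature.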
# [8] = qHTS assay for small molecule agonists of the antioxidant response element (ARE) signaling pathway - cell viability counter screen (AID 743203; calls by dose curve; also: nearly all actives have a fitted effect of over 55% in size; also: potency is read from the fitted curve at half-maximal effect)
# Procedure, shortened: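 Cytotoxicity was tested in parallel with the ARE reporter screen. ARE-bla HepG2 cells were exposed to compounds for 16 hrs, and viability was taken from CellTiter-Glo luminescence.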
# [9] = qHTS assay for small molecule activators of the heat shock response signaling pathway - cell viability counter screen (AID 743209); also: nearly all actives have a fitted effect of over 50% in size; also: potency is read from the fitted curve at half-maximal effect
# Procedure, shortened: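 Cytotoxicity counter screen run in parallel with the HSE beta-lactamase reporter, using the same wells. HeLa HSE-bla cells received compound for 5 h at 37 C; ATP-based CellTiter-Glo luminescence was measured after 30 min at room temperature.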
# [10] = qHTS assay for small molecule activators of the heat shock response signaling pathway (AID 743210; active = well fitted activation curve with a large enough effect in the signal ratio in the repeat runs, with a control signal flat, not every such curve was filed as active; the % refers to the signal ratio; also: potency is read from the fitted curve at half-maximal effect;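 as to activation: HeLa cells with beta-lactamase reporter driven by heat shock elements; series mostly up to about 63 µM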)
# Procedure, shortened: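 Fluorescence from a cleaved B/G FRET substrate (2.5 h, room temp) reports HSE-driven beta-lactamase in HeLa cells treated 5 h at 37 C with DMSO-dissolved compounds.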
# Peroxisome proliferator-activated receptor gamma (Homo sapiens), sequence (P37231 whole entry, looked up): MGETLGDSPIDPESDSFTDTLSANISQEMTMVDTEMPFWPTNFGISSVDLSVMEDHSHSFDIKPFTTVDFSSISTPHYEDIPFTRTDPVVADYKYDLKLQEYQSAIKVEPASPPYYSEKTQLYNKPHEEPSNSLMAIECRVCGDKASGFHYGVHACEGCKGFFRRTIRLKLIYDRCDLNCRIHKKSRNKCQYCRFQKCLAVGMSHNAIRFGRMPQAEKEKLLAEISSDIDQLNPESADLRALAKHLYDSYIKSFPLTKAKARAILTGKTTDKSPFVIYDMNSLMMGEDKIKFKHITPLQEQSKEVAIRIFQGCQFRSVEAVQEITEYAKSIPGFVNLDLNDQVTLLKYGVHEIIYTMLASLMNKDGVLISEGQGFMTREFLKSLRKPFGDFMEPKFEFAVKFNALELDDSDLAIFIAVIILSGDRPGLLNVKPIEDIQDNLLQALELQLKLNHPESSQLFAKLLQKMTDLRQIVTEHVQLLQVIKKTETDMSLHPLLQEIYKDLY
# Aryl hydrocarbon receptor (Homo sapiens), sequence (P35869 whole entry, looked up): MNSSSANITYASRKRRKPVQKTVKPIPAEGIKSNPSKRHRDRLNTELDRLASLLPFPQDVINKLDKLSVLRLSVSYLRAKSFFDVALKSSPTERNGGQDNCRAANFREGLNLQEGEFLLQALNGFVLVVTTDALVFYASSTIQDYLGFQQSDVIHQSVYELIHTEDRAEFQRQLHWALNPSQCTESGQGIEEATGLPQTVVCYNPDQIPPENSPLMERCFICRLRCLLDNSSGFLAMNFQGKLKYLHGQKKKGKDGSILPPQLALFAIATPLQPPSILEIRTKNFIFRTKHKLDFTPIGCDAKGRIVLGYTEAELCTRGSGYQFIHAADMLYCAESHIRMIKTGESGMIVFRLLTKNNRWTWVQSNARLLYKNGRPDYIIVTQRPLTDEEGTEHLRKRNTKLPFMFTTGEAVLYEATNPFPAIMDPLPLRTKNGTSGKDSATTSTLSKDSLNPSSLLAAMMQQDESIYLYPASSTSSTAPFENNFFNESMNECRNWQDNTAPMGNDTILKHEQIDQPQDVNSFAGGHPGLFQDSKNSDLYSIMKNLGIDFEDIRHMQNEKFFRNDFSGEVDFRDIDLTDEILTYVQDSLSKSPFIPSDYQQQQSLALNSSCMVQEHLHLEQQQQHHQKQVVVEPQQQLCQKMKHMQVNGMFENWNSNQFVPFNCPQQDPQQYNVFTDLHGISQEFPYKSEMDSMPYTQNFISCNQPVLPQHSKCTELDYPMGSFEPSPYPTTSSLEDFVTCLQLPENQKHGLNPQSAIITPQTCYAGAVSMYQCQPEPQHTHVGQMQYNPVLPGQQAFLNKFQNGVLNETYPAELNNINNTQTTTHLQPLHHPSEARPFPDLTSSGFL
SMILES,Potency [1],Potency [2],Potency [3],Potency [4],Potency [5],Potency [6],Potency [7],Potency [8],Potency [9],Potency [10]
Cc1ccccc1[N+](=O)[O-],inactive,inactive,inactive,inactive,inactive,inactive,inactive,inactive,inactive,–
CCCCN(CCCC)N=O,inactive,inactive,inactive,inactive,inactive,inactive,inactive,inactive,inactive,inactive
O=C(O)CC[N+](=O)[O-],inactive,inactive,inactive,inactive,inactive,inactive,inactive,inactive,inactive,inactive
CCCCNC(=O)n1c(NC(=O)OC)nc2ccccc21,inactive,34.2 µM (active) and inactive,inactive,inactive,inactive,inactive,inactive,inactive,inactive,inactive
CCCCN(CC)c1c([N+](=O)[O-])cc(C(F)(F)F)cc1[N+](=O)[O-],inactive,inactive,inactive,inactive,inactive,inactive,inactive,inactive,inactive,inactive
Oc1cc(Cl)c(Cl)cc1Cl,inactive,inactive,inactive,inactive,inactive,inactive,–,inactive,inactive,–
Cc1c(COC(=O)[C@@H]2[C@H](/C=C(\Cl)C(F)(F)F)C2(C)C)cccc1-c1ccccc1,inactive,inactive,inactive,inactive,–,inactive,inactive,inactive,inactive,–
C[C@]12CCC(=O)C(O)=C1CC[C@@H]1[C@@H]2CC[C@]2(C)C(=O)CC[C@@H]12,inactive,inactive,inactive,inactive,inactive,inactive,–,inactive,inactive,–
c1ccc(P(c2ccccc2)c2ccccc2)cc1,inactive,inactive,inactive,inactive,inactive,inactive,–,inactive,inactive,inactive and 3.34 µM (active)
O=[N+]([O-])c1ccc(O)c([N+](=O)[O-])c1,54.7 µM (active),24.4 µM (active),38.7 µM (active),inactive,inactive,inactive,48.8 µM (active),inactive,inactive,inactive
CNC(=O)Oc1cccc2c1OC(C)(C)O2,inactive,inactive,inactive,inactive,inactive,inactive,–,inactive,inactive,–
CCN(CC)C(=O)/C(Cl)=C(\C)OP(=O)(OC)OC,inactive,inactive,inactive,inactive,–,inactive,inactive,inactive,inactive,–
CCCCCCCCCCCOC(=O)c1ccccc1C(=O)OCCCCCCCCCCC,inactive,inactive,inactive,inactive,–,inactive,inactive,inactive,inactive,–
NC(=S)Nc1ccccc1,inactive,inactive,inactive,inactive,inactive,inactive,inactive,inactive,inactive,inactive
CC(C)(C)c1ccccc1O,inactive,inactive,inactive,inactive,inactive,inactive,–,inactive,inactive,–
COP(=S)(OC)Oc1cc(Cl)c(Cl)cc1Cl,inactive,inactive and 30.4 µM (active),inactive,inactive,–,inactive,inactive,inactive,inactive,inactive
O=c1oc2ccccc2c(O)c1C(CC(O)c1ccc(-c2ccc(Br)cc2)cc1)c1ccccc1 (stereo unspecified),inactive,inactive,inactive,601 nM (active) and 1.04 µM (active),–,–,–,inactive,41.3 µM (active),–
CC1(C)C(C=C(Cl)Cl)C1C(=O)OC(C#N)c1cccc(Oc2ccccc2)c1 (stereo unspecified),inactive,inactive,inactive,inactive,inactive,inactive,–,inactive,inactive,–
c1ccc(-c2cccc(-c3ccccc3)c2)cc1,inactive,inactive and 61.1 µM (active),inactive,inactive,inactive,inactive,inactive,inactive,inactive,inactive
Nc1ccc(Cl)c(Cl)c1,inactive,55.7 µM (active) and 61.1 µM (active),inactive,inactive,–,inactive,inactive,inactive,inactive,inactive

SMILES,Potency [1],Potency [2],Potency [3],Potency [4],Potency [5],Potency [6],Potency [7],Potency [8],Potency [9],Potency [10]
CCN(CC)N=O,inactive,inactive,inactive,inactive,inactive,inactive,inactive,inactive,inactive,inactive
CCOc1cc(Oc2ccc(C(F)(F)F)cc2Cl)ccc1[N+](=O)[O-],inactive,inactive,inactive,inactive,inactive,inactive,–,inactive,inactive,inactive
COC(=O)c1sccc1S(=O)(=O)NC(=O)Nc1nc(C)nc(OC)n1,inactive,inactive,inactive,inactive,inactive,–,inactive,inactive,inactive,–
CCOC(=O)C(C)OC(=O)c1cc(Oc2ccc(C(F)(F)F)cc2Cl)ccc1[N+](=O)[O-] (stereo unspecified),inactive,inactive,inactive,inactive,–,inactive,–,inactive,inactive,–
Clc1nc(Cl)nc(Cl)n1,inactive,inactive,inactive,inactive,inactive,inactive,inactive,inactive,inactive,inactive
O=[N+]([O-])c1c(Cl)c(Cl)c(Cl)c(Cl)c1Cl,inactive,inactive,inactive,inactive,–,inactive,24.2 µM (active),19.3 µM (active),inactive,–
O=C(Nc1ccc(Br)cc1)c1cc(Br)cc(Br)c1O,inactive,5.31 µM (active) and 3.42 µM (active) and 3.06 µM (active),inactive,inactive,–,488 nM (active) and 245 nM (active) and 3.76 µM (active),–,34.2 µM (active) and 9.69 µM (active) and 13.3 µM (active),–,–
O=P(Oc1ccccc1)(Oc1ccccc1)Oc1ccccc1,inactive,inactive,inactive,inactive,–,–,inactive,inactive,inactive,–
CCC(=O)O[C@H]1CC[C@H]2[C@@H]3CCC4=CC(=O)CC[C@]4(C)[C@H]3CC[C@]12C,inactive,inactive,inactive,inactive,–,49 µM [setting not given] (active) and inactive,–,68.6 µM (active) and inactive,54.9 µM (active) and inactive,inactive
O=S(=O)(Oc1ccc(Cl)cc1)c1ccc(Cl)cc1,inactive,inactive,inactive,inactive,inactive,inactive,inactive,inactive,inactive,inactive
CC(C)(OOC(C)(C)c1ccccc1)c1ccccc1,inactive,inactive,inactive,inactive,–,inactive,inactive,inactive,48.3 µM (active) and inactive,inactive
Cc1ccc(OP(=O)(Oc2ccc(C)cc2)Oc2ccc(C)cc2)cc1,inactive,inactive,inactive,inactive,–,inactive,inactive,inactive,inactive,inactive
Brc1ccc(Oc2cc(Br)c(Br)cc2Br)c(Br)c1,inactive,inactive,inactive,inactive,–,inactive,inactive,–,inactive,–
Cc1ccc2c(c1N)C(=O)c1ccccc1C2=O,43.3 µM (active),3.03 µM (active) and 4.33 µM (active),27.3 µM (active),inactive,–,inactive,–,inactive,inactive,–
C#C[C@]1(O)CC[C@H]2[C@@H]3CCC4=CC(=O)CC[C@]4(C)[C@H]3CC[C@@]21C,inactive,inactive,inactive,inactive,–,inactive,inactive,inactive,inactive,–
COP(=S)(OC)Oc1ccc([N+](=O)[O-])cc1,inactive,inactive,inactive,inactive,–,inactive,–,inactive,inactive,–
ClC1C(Cl)C(Cl)C(Cl)C(Cl)C1Cl (stereo unspecified),inactive,inactive,inactive,inactive,inactive,inactive,inactive,inactive,inactive,inactive
Nc1cccnc1,inactive,inactive,inactive,inactive,inactive,inactive,inactive,inactive,inactive,inactive
C=CCc1ccc(OC)cc1,inactive,inactive,inactive,inactive,–,inactive,inactive,inactive,inactive,–
CC(C)Oc1cc(-n2nc(C(C)(C)C)oc2=O)c(Cl)cc1Cl,27.3 µM (active),inactive,inactive,inactive,–,inactive,–,inactive and 34.4 µM (active),inactive,–

# Source: PubChem BioAssay (Tox21)
